A short description of experiment [1]: NCI Yeast Anticancer Drug Screen. Data for the rad50 strain (AID 155).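 Further: 0% = growth of vehicle-only cultures of the same strain.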 The settings on record: S. cerevisiae rad50 strain growth inhibition; at 50.0 µM; stronger effect = higher value. The method, boiled down: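 Relative growth inhibition (compound vs vehicle) was measured in yeast with a defined repair-gene alteration.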
Experiment [2] can be described thus: NCI Yeast Anticancer Drug Screen. Data for the mec2-1 strain (AID 157). The following applies: S. cerevisiae mec2-1 strain, at 50.0 µM, stronger effect = higher value. The method, boiled down: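 Mutant yeast (mec2-1) grown with compound; growth inhibition relative to vehicle control reported.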
The nature of experiment [3]: NCI Yeast Anticancer Drug Screen. Data for the sgs1 mgt1 strain (AID 161).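 Further: 0% = growth of cultures given vehicle only.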 The following applies: S. cerevisiae sgs1 mgt1 strain, at 50.0 µM, stronger effect = higher value. In a few lines: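 Compounds are added to genetically altered yeast, and growth is compared with cultures given vehicle alone to give percent inhibition.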
Experiment [4] can be described thus: NCI Yeast Anticancer Drug Screen. Data for the cln2 rad14 strain (AID 165).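 Further: 0% = growth equal to vehicle treated cultures.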 The following applies: S. cerevisiae cln2 rad14 strain, at 50.0 µM, stronger effect = higher value. The method, boiled down:
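Readout is yeast growth inhibition versus vehicle-treated controls, using a strain with cln2 and rad14 alterations exposed to compound.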

Experiment [5] can be described thus: NCI Yeast Anticancer Drug Screen. Data for the bub3 strain (AID 167). The settings on record: S. cerevisiae bub3 mutant strain, at 50.0 µM, stronger effect = higher value. The method, boiled down:
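Screening used yeast with an engineered genetic alteration affecting cell cycle control. Compound-exposed cultures were compared with vehicle cultures, and reduced growth was taken as inhibition.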

A short description of experiment [6]: NCI Yeast Anticancer Drug Screen. Data for the mlh1 rad18 strain (AID 175). The settings on record: S. cerevisiae mlh1 rad18 strain growth inhibition; at 50.0 µM; stronger effect = higher value. In a few lines:
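Genetically defined yeast (DNA repair-deficient) exposed to compounds; growth inhibition determined relative to vehicle.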

About 79,000 compounds went through this panel and 15% of them were active in at least one assay; those are over-represented in the sample as a whole. A number with no mark means an inactive call. The source made the active and inactive calls. No stated cut-off is given here; in the data, active means growth inhibition above about 70%; inactive means the rest.

`CC12CCc3ccccc3C1=NNC(=O)C2` (stereo unspecified): the growth inhibition in experiment [1] is -3.2%; in experiment [2], -7.55%; in experiment [3], 19.6%; in experiment [4], -6.45%; in experiment [5] it was -5.85%; in experiment [6] it was -6.15%.

Take `Cc1ccc(S(=O)(=O)C(=S)SCc2ccccc2)cc1`: the growth inhibition is 38.5% in experiment [1]; 37.8% in experiment [2]; 59% in experiment [3]; 19.6% in experiment [4]; 35.4% in experiment [5]; 33% in experiment [6].

As for `CCC(=O)c1cc2c(cc1O)CC(C(=O)CC)c1ccccc1-2` (stereo unspecified), the growth inhibition was 13.3% in experiment [1]; 6.55% in experiment [2]; 17% in experiment [3]; -2.55% in experiment [4]; 11.2% in experiment [5]; 12.4% in experiment [6].

On to `CCc1ccc(-n2c(C)nc3[nH]cc(C)c3c2=N)cc1`, for which the growth inhibition in experiment [1] is -13.6%; in experiment [2], -3.35%; in experiment [3] it was -11.9%; in experiment [4], -12.3%; in experiment [5] it was -2.65%; in experiment [6], -10.4%.

`COC(=O)/N=c1\cc(N2CC=CCC2)nc(N)n1O`: the growth inhibition in experiment [1] is -5.85%; in experiment [2], -10.7%; in experiment [3], -21.2%; in experiment [4], 18.9%; in experiment [5], -10.8%; in experiment [6] it was 5.4%.

As to `c1ccc2c(c1)CNNC2`, the growth inhibition was 11.3% in experiment [1]; -4.4% in experiment [2]; -5.55% in experiment [3]; 11.3% in experiment [4]; 15.8% in experiment [5]; -8.1% in experiment [6].

In the case of `CCCC1(C)OCC(CCl)O1` (stereo unspecified), the growth inhibition is -41.6% in experiment [1]; -28.4% in experiment [2]; -14.6% in experiment [3]; -13.2% in experiment [4]; -18.3% in experiment [5]; 0.15% in experiment [6].

`Cc1nc(-n2nc(-c3ccccc3)cc2-c2ccccc2)sc1C(=O)/C=C/c1ccccc1`: the growth inhibition was 6.95% in experiment [1]; 18.9% in experiment [2]; 14.7% in experiment [3]; 9.1% in experiment [4]; 29.6% in experiment [5]; 12.9% in experiment [6].

As to `O=C(c1ccccc1)n1c2ccccc2c2ccccc21`, the growth inhibition in experiment [1] was 9.55%; in experiment [2], -3.3%; in experiment [3] it was 17.6%; in experiment [4], -1%; in experiment [5], 26.2%; in experiment [6] it was 26.2%.

Turning to `CN(C)Cc1ccc(O)c(CN(C)C)n1`, the growth inhibition was -21.1% in experiment [1]; -19.1% in experiment [2]; -14.8% in experiment [3]; -3.65% in experiment [4]; -49.8% in experiment [5]; -19.2% in experiment [6].

As to `O=C1NS(=O)(=O)c2cc(Cl)ccc21`, the growth inhibition in experiment [1] was -34.3%; in experiment [2] it was -22.1%; in experiment [3], -23.8%; in experiment [4] it was -18.4%; in experiment [5], -1.85%; in experiment [6] it was -12.8%.

Regarding `Cc1cc(N)c(N=Cc2ccccc2[N+](=O)[O-])cc1C`, the growth inhibition in experiment [1] was 26.2%; in experiment [2] it was 11.5%; in experiment [3], 39.8%; in experiment [4] it was -58.8%; in experiment [5], 24.8%; in experiment [6] it was 20.9%.

As for `c1cnc(NC(Nc2cnccn2)C2CCCCC2)cn1`, the growth inhibition is -2.25% in experiment [1]; -1.55% in experiment [2]; -6.6% in experiment [3]; -20.9% in experiment [4]; 4.25% in experiment [5]; 1.35% in experiment [6].

`CCOC(=O)N1C/C(=C\c2ccccc2)C(=O)/C(=C/c2ccccc2)C1`: the growth inhibition in experiment [1] was -6.85%; in experiment [2], 0.6%; in experiment [3], -12.3%; in experiment [4], 19.6%; in experiment [5] it was 9.15%; in experiment [6] it was 72.2% (active).

As for `CCOC(=O)CSc1[nH]c(NC(=S)Nc2ccccc2)c(C(N)=O)c1C(N)=O`, the growth inhibition was -14.2% in experiment [1]; -8.2% in experiment [2]; 23.7% in experiment [3]; -1.2% in experiment [4]; 7.5% in experiment [5]; -4.45% in experiment [6].

With `C=CCn1c(=S)sc2c(C(=O)OCC)c3c(C)cc(C)cn3c2c1=O`, the growth inhibition in experiment [1] was -18.1%; in experiment [2], -56.5%; in experiment [3], -60%; in experiment [4], -5%; in experiment [5], -34.7%; in experiment [6], -37.9%.

With `CN(C)c1nc(N(C)C)c2cnn(C)c2n1`, the growth inhibition is 21.7% in experiment [1]; 3.7% in experiment [2]; 20.9% in experiment [3]; -15.8% in experiment [4]; -2.7% in experiment [5]; -29.8% in experiment [6].

As to `O=C(Nc1ccc(N=C=S)cc1Cl)c1cc(Cl)cc(Cl)c1O`, the growth inhibition is 82.3% (active) in experiment [1]; 56.9% in experiment [2]; 78.5% (active) in experiment [3]; 67.7% in experiment [4]; 82.5% (active) in experiment [5]; 82.5% (active) in experiment [6].

With `Cc1oc([N+](=O)[O-])cc1C(=O)O`, the growth inhibition in experiment [1] was 10.5%; in experiment [2], 7.5%; in experiment [3] it was -1.65%; in experiment [4], -69.7%; in experiment [5], -20.1%; in experiment [6], -8.25%.

For `Cc1ncc2c(n1)NC(c1ccc([N+](=O)[O-])cc1)NC2` (stereo unspecified), the growth inhibition is 0.45% in experiment [1]; -2.9% in experiment [2]; -16.6% in experiment [3]; -3.7% in experiment [4]; 14.7% in experiment [5]; -1.7% in experiment [6].

For `CC(O)CCC(O)CCCO` (stereo unspecified), the growth inhibition was 7.8% in experiment [1]; -10.7% in experiment [2]; 8.4% in experiment [3]; -17.1% in experiment [4]; 4.65% in experiment [5]; -11.7% in experiment [6].

Values taken from PubChem BioAssay (NCI).
